High-throughput results as filed in PubChem BioAssay.
In the library only some 3.1% were active in any assay of this set; here they are far more common.
Neddyl block – inhibitors of cullin neddylation, primary screen, biochemical, TR-FRET, uHTS, NAE and Ubc12. NEDD8-conjugating enzyme Ubc12 (Homo sapiens) + NEDD8-activating enzyme E1 regulatory …. calls only at 25 µM. hit rate 0.58% among 360,000. AID 651699, 2012; in the data active = inhibition above about 36%
Rin1-Abl PPI inh – inhibitors of Rin1-Abl protein binding, primary screen, biochemical, TR-FRET. Tyrosine-protein kinase ABL1 (Homo sapiens) + Ras and Rab interactor 1 (Homo sapiens), …. inhibition, % at 7.35 µM. hit rate 0.4% among 360,000. AID 588664, 2011; in the data active = inhibition above about 5%, passing the limit was not always enough
UHRF1 binding – UHRF1 methylated DNA binding inhibitors, primary screen, counter-screen for MBD2 inhibitor project, biochemical, TR-FRET, human UHRF1, single concentration; hit rate 0.75% among 370,000; E3 ubiquitin-protein ligase UHRF1 (Homo sapiens), Q96T88; AID 687016, 2013; inhibition, % at 4.4 µM; UHRF1 binding to methylated oligo; in the data active = inhibition above about 21%;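 also: UHRF1 SRA domain binding a hemimethylated CpG hairpin DNA probe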
LEDGF integ inh – blockers of LEDGF/p75-dependent integrase strand transfer – biochemical, TR-FRET, high throughput, primary screen; inhibition, % at 3.7 µM; hit rate 0.64% among 370,000; TR-FRET IN-LEDGF/p75 DNA integration, Eu/Cy5; HIV-1 integrase (with human LEDGF/p75);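 active = inhibition above the screen-wide mean plus 3 SD, cut at about 13% in these data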;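 also: signal is the Cy5 over europium emission ratio at 671 and 618 nm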
KLK7 zymogen act – proKLK7 zymogen activators, primary screen, biochemical, fluorescence intensity. hit rate 0.9% among 370,000. purified proKLK7, EDANS-DABCYL substrate fluorescence; 100% is mature enzyme control, 0% vehicle. activation, % at 7 µM;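 active = activation above the mean of all tested compounds plus 3 SD, computed per campaign excluding outliers beyond control limits, cut at about 13% in these data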
MBD2 inh – inhibitors of MBD2 binding to methylated DNA, primary screen, biochemical, TR-FRET, DNA-binding domain, human; hit rate 0.31% among 370,000; inhibition, % at 4.4 µM; Methyl-CpG-binding domain protein 2 (Homo sapiens), Q9UBB5; MBD2 binding to methylated oligonucleotide; in the data active = inhibition above about 13%
Target sequence (Q9UBB5 whole entry, looked up, the tested form may be a part): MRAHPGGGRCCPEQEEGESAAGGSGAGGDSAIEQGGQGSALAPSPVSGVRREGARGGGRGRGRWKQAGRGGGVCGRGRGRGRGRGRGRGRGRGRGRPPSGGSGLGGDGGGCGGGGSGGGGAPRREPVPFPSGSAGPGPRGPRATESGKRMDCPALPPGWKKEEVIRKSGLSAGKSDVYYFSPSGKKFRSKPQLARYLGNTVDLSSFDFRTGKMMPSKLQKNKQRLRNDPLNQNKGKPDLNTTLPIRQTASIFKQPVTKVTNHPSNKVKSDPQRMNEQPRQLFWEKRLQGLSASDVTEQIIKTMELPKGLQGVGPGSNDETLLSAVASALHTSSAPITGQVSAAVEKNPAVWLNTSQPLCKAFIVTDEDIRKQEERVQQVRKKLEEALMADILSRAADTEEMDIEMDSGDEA
KLK7 act conf – proKLK7 zymogen activators, confirmation, biochemical, fluorescence intensity, triplicate; hit rate 68% among 3,200; purified proKLK7, EDANS-DABCYL substrate fluorescence; scaled: vehicle 0, mature enzyme 100; activation, % at 7 µM; shares compounds with KLK7 zymogen act;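 active = activation, as change over the incubation, above the mean of all tested compounds plus 3 SD, cut at about 13% in these data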
EDANS interfere – EDANS-DABCYL substrate optical interference, artefact control for kallikrein-7 zymogen activator project, biochemical, fluorescence intensity, high throughput | shares compounds with KLK7 zymogen act | no enzyme, 4 h; solvent 0%, active enzyme control 100% | activation, % at 7 µM | hit rate 80% among 3,200;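 active = activation above the all-compound mean plus 3 SD, ignoring values outside control-based bounds, cut at about 4.8% in these data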;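 also: value is the 4 h activation minus the activation read at time zero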
K7 EDANS ctr – EDANS fluorescence interference in dose response, no enzyme. shares compounds with KLK7 zymogen act. AID 720493. EC50, µM. EDANS-DABCYL peptide fluorescence interference. hit rate 20% among 250;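 active = compounds that raise the fluorescence signal in this interference counterscreen, with EC50 at or below 10 µM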;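 also: intact quenched peptide substrate alone read at 355 nm excitation and 520 nm emission; signal is fluorescence gain from T0 to T4 after four hours at room temperature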
A number is an active result; n = inactive; x = no result given.

SMILES | Neddyl block | Rin1-Abl PPI inh | UHRF1 binding | LEDGF integ inh | KLK7 zymogen act | MBD2 inh | KLK7 act conf | EDANS interfere | others
CS(=O)(=O)N1CCN(C(=O)c2cc(-c3cccs3)nc3ccccc23)CC1 | x | n | n | n | 13 | n | 16 | 23
CCN1C(=O)c2cccc3c(S(=O)(=O)N4CCNCC4)ccc1c23 | x | n | n | n | 171 | n | 57 | 68
CCOc1ccccc1C1C2=C(COC2=O)Nc2cc3c(cc21)OCO3 (configuration not stated) | x | n | n | n | 16 | n | n | n
CNc1nnc(Sc2ncccc2[N+](=O)[O-])s1 | n | n | n | n | n | n | x | x
O=C(O)c1ccc(N/N=C/c2ccncc2)cc1 | n | n | n | n | n | n | x | x
COc1ccccc1NC(=O)c1cc2c(s1)-c1ccccc1S(=O)(=O)C2 | n | n | n | n | 15 | n | n | n
O=C(CN1C(=O)NC2(CCCCC2)C1=O)Oc1ccc2c(C(F)(F)F)cc(=O)oc2c1 | x | n | n | n | 63.4 | n | 60.7 | 65.7
COc1ccc(-c2[nH]ncc2CN(C)CC2CCCCO2)cc1F (configuration not stated) | n | n | n | n | n | n | x | x
CCCCN(CC)CCCNC(=O)c1cc2cc3ccc(C)cc3nc2o1 | x | n | n | n | 22 | n | n | 13
COc1ccccc1-c1nnc(N(C)C(=O)C2CCCO2)s1 (configuration not stated) | n | n | n | n | 18 | n | 26 | 26
O=C(NCc1ccccn1)c1cccc(S(=O)(=O)N2CCc3ccccc32)c1 | n | n | n | n | n | n | x | x
Cc1ccc(C(=O)Nc2cccc(C(=O)NC3CCCC3)c2)cc1 | n | n | n | n | n | n | x | x
CCC(Oc1ccccc1)C(=O)N1CC(C)CC(C)C1 (configuration not stated) | n | n | n | n | n | n | x | x
CNC(=O)c1ccccc1Sc1ccccc1CO | n | n | n | n | n | n | x | x
CCN(CC)C(=O)COc1ccc2c(c1)C(=O)CC(C)(C)O2 | x | n | n | n | 47 | n | 40 | 71
C=CCNC(=S)NNC(=O)c1cccn(Cc2cccc(Cl)c2)c1=O | n | n | n | n | 27 | n | 42 | 44
C[C@H]1CN([C@@H](C)CO)C(=O)CCCn2nncc2CO[C@@H]1CN(C)C(=O)c1ccncc1 | n | n | n | n | n | n | x | x
COc1ccc(C2=NN(c3ccc(C(=O)O)cc3)C(c3ccc(OC)c(OC)c3)C2)cc1 (configuration not stated) | n | n | n | n | 67 | n | 65 | 63
CCn1c2ccccc2c2cc(NC(=O)CN3CCCC3)ccc21 | n | n | n | n | 81.9 | n | n | n
NC(=S)Nc1ccccc1Br | n | n | n | n | n | n | x | x
O=C1CSC(c2ccc(Cl)cc2)N1c1cccnc1 (configuration not stated) | n | n | n | n | n | n | x | x
COc1ccc(NS(=O)(=O)c2ccc(OC)c(NC(=O)CNC(=O)c3ccc(OC)cc3)c2)cc1 | n | n | n | n | n | n | x | x
Clc1ccc2nc(N3CCNCC3)nc(-c3ccccc3)c2c1 | x | n | n | n | 16 | n | n | n
